Measured values: PubChem BioAssay AID651582 (Sanford-Burnham Center for Chemical Genomics, 2012)
Values joined by “and” are separate entries in the source; they are usually repeats but may differ in a detail not shown here. Identical values can stand only once. Out of some 230,000 compounds screened, about 1,500 (0.65%) were called active. This is one part of a sample in which actives are shown more often than they occur.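 How the source made its calls: active means pattern-corrected inhibition of lipid staining of at least 50% with the nuclear-stain viability signal not falling by more than 50%; inactive means the rest, inconclusive results apart.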

assay: TAG lipid buildup reduction in H9c2 cells – cell-based, uHTS, fluorescence, primary screen (AID 651582); settings: Nile Red lipid (TAG) fluorescence, at 12.5 µM, cells loaded with 200 µM oleic acid; DAPI nuclei signal change (viability), lower = more cytotoxic: measured here: DAPI nuclei count viability; inhibition: stronger effect = higher value;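 on inhibition: 0% = DMSO wells and 100% = triacsin C control wells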

Compound	DAPI nuclei signal change (viability), lower = more cytotoxic	inhibition
Cc1ccccc1OCC(=O)Nc1ccc(N2CCN(C(=O)C(C)C)CC2)c(Cl)c1	-3.43%	53.8% (active)
CC1CN(Cc2ccco2)C(=S)N(c2ccccc2)C1=O (stereo not drawn)	-1.49%	-14.4% (inactive)
CC(C)CC1C(=O)N(Cc2cn(CC3CCCCC3)nn2)CCS(=O)(=O)N1Cc1ccc(-c2ccc(Cl)cc2)cc1 (stereo not drawn)	-4.47%	46.5% (inactive)
Cc1ccc(OCCNC(=O)c2cccc(S(=O)(=O)N3CCN(Cc4ccccc4)CC3)c2)cc1	3.36%	-7.75% (inactive)
Cc1cccc(NC(=O)CN2C(=O)c3ccccc3C2=O)c1C	2.88%	-5.58% (inactive)
Cc1ccc(S(=O)(=O)N(Cc2cccc([N+](=O)[O-])c2)C(=O)N2CCN(C)CC2)cc1	-12.6%	6.71% (inactive)
CS(=O)(=O)c1ccc(C(=O)NNC(=O)c2cccs2)cc1	-4.79%	-4.25% (inactive)
CCN1CCN(C(=O)c2ccccc2N(C)S(=O)(=O)c2ccc(C)cc2)CC1	-0.758%	7.33% (inactive)
COc1ccc(OC)c(NC(=O)C2CCCN2S(=O)(=O)c2ccc3c(c2)CC(C)N3C(C)=O)c1 (stereo not drawn)	-10.6%	-4.08% (inactive)
CCN(CC)S(=O)(=O)c1ccc(N2CCOCC2)c(NC(=O)c2ccc(=O)n(C)n2)c1	-1.89%	5.11% (inactive)
CCOc1ccc(CN2CCN(Cc3ccc4cc(F)ccc4n3)CC2CCO)cc1 (stereo not drawn)	1.54%	7.07% (inactive)
Cc1ccccc1NC(=O)CSc1nc2ccc(Nc3nc(N4CCOCC4)nc(N4CCOCC4)n3)cc2s1	-7.17%	62.6% (active)
Cc1nnc(N/N=C/c2cccs2)[nH]c1=O	4.89%	29.3% (inactive)
Clc1ccc(N/N=C/c2cccs2)nn1	3.1%	-6.69% (inactive)
O=C(CSc1nc(Nc2ccccc2)nc(N2CCOCC2)n1)Nc1cc(Cl)ccc1O	-18.9%	34.4% (inactive)
CCOC(=O)c1cc(-c2sc(NC(=O)c3ccccc3)nc2C)n(Cc2ccccc2)n1	-2.4%	44.7% (inactive)
C=CCNC(=S)N/N=C/c1ccc(OCc2ccccc2)cc1	1.44%	9.8% (inactive)
CCOC(=O)C1(C)CCCN(C(=O)c2ccc(N(C)C)cc2)C1 (stereo not drawn)	5.71%	-6.89% (inactive)
COc1ccc2sc(-c3ccc(N(C)C)cc3)c(C#CCO)c2c1	426%	66.7% (active)
CC(C)(C)OC(=O)C[C@@H]1C/C=C\C[C@@H](CC(=O)N(CCO)Cc2ccccc2)C(=O)N[C@H](Cc2ccccc2)COC1=O	-3.76%	9.88% (inactive)

Compound	DAPI nuclei signal change (viability), lower = more cytotoxic	inhibition
CCN1C(=O)/C(=C2/Sc3ccccc3N2CCCS(=O)(=O)O)SC1=S	12.7% and -2.03%	-9.06% (inactive) and 5.16% (inactive)
CC(=O)c1cccc(-c2cnc3c(NC=O)cc(-c4ccc(N(C)C)cc4)cn23)c1	-34.1%	25.5% (inactive)
COc1ccc(CC(=O)Nc2ccc(-c3nnc(-c4ccc(C)cc4)o3)cc2)cc1	2.81%	59.2% (active)
COc1ccc(-c2ccc3c(c2)C2CC3CCN2CCC#N)cc1 (stereo not drawn)	3.73%	-6.07% (inactive)
COc1ccc(Nc2cc(=O)oc3ccccc23)cc1	-14.8%	52.3% (active)
Cc1cccc(-c2cnc(C(O)c3ccc4ccccc4c3)[nH]2)c1 (stereo not drawn)	0.713%	-12.6% (inactive)
O=C(COC(=O)c1ccc(F)cc1)NCC1COc2ccccc2O1 (stereo not drawn)	-0.149%	4.29% (inactive)
COc1cc(C(=O)NCC(c2ccco2)N2CCCC2)ccc1OCc1ccccc1 (stereo not drawn)	9.22%	5.54% (inactive)
O=C(OC12CC3CC(CC(C3)C1)C2)c1ccc(NCc2cc(O)ccc2O)cc1	-61.6%	111% (inactive)
O=C(CCl)NNc1nc(-c2ccccc2)c2cc(Cl)ccc2n1	-5.54%	4.04% (inactive)
CC1=C(C(=O)Nc2cccc(C(=O)NCC(C)c3ccccc3)c2)SCCO1 (stereo not drawn)	-4.49%	4.45% (inactive)
COC(C[C@@H](O)C[C@H](O)[C@H](C)OCc1ccccc1)OC	5.91%	-1.79% (inactive)
Cc1onc(-c2c(F)cccc2Cl)c1C(=O)OCC(=O)N1C(C)CCCC1C (stereo not drawn)	-2.4%	8.89% (inactive)
CC[C@]12c3[nH]c4ccc(OC)cc4c3CCN1C(=O)C(CC(=O)NCc1ccco1)C[C@@H]2C(=O)N1CCN(C(=O)C2CC2)CC1 (stereo partly drawn)	-9.73%	7.93% (inactive)
COc1ccc2nc(SCC(=O)Nc3c(C)cc(C)cc3C)[nH]c2c1	-8.51%	24.4% (inactive)
CCCC(=O)Nc1nc2ccc(NC(=O)c3c(F)c(F)c(OC)c(F)c3F)cc2s1	-22.6%	70% (active)
CC(=O)CC(CC(=O)NC1CCCCC1)c1ccccc1 (stereo not drawn)	1.1%	2.67% (inactive)
COc1ccc(N2CCN(Cc3cc(=O)oc4ccc5ccccc5c34)CC2)cc1	4.7%	7.86% (inactive)
Cc1ccc(/C=N/NC(=S)Nc2cccc(S(=O)(=O)N(C)C)c2)o1	-39%	65.8% (active)
